# Test results published in PubChem BioAssay (NCATS).
# Several values for one entry are separate records, joined by “and”; a condition that tells them apart may be missing. Equal entries are not always repeated. Inconclusive results are not listed. Where a call stands in place of a potency, no number is given. A structure can be active in one record and inactive in another. Activity calls are given as the source filed them. Unless noted, calls come from the whole dose curve. Numbered stars: 1 amine (or outer) side, 2 acyl side, 3 side chain; on linkers, the order of the positions; unused ones are H or OH. Bridge positions count the residues as written; N and C are the ends. Square brackets hold non-standard residues; d marks the D form. Peptide text beside a SMILES is read from it. I, II: the chains in the order shown. Actinocin(9to1) = Cc1c2oc3c(C)ccc(C(=O)[*:1])c3nc-2c(C(=O)[*:2])c(N)c1=O; NMeV = CN[C@H](C(=O)O)C(C)C; Sar = CNCC(=O)O
# Columns and labels:
# [1] = Primary qHTS for inhibitors of MERS-S pseudo-typed particle cell entry (AID 1479149); note: nearly all actives have a fitted effect of over 60% in size; note: potency is the fitted concentration of half-maximal effect
# [2] = Confirmatory qHTS to identify inhibitors of SARS-CoV-2 cell entry (AID 1645844); note: potency is the fitted concentration of half-maximal effect; nearly all actives have a fitted effect of over 45% in size
# Summary of the method: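 Luminescence entry read-out after 48 h: spike-pseudotyped MLV particles (Wuhan-Hu-1, 19-aa C-terminal truncation) added to compound-pretreated (1 h) HEK293-ACE2 cells; Data were normalised to bald PP and spike PP wells.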
# [3] = VSVG counterscreen qHTS to identify inhibitors of SARS-CoV-2 cell entry (AID 1645847); note: potency is the fitted concentration of half-maximal effect; nearly all actives have a fitted effect of over 65% in size
# Summary of the method: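 Entry of VSV-G pseudotyped particles into human ACE2-expressing HEK293 cells was measured by luciferase luminescence 48 h after infection, with compound added 1 h beforehand.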
# [4] = Cytotoxicity counterscreen for inhibitors of SARS-CoV-2 cell entry (AID 1645845); note: nearly all actives have a fitted effect of over 50% in size; note: potency is the fitted concentration of half-maximal effect
# Summary of the method: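 ATP-content luminescence (ATPLite 1step, 15 min RT) read after 48 h compound exposure of Expi293F cells stably expressing human ACE2; normalized to cells-only wells and media-only wells.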
# [5] = Primary qHTS to identify inhibitors of SARS-CoV-2 cell entry (AID 1645846); conditions: activity change, negative = inhibition: at 57.1 µM (top of the series) unless noted; note: nearly all actives have a fitted effect of over 45% in size; note: potency is the fitted concentration of half-maximal effect
# Summary of the method: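 Using luciferase-reporting pseudoviruses carrying Wuhan-Hu-1 spike, the screen tracks entry into stably ACE2-expressing cells over 48 hr. Activity is expressed relative to spike particles versus particles lacking any fusion protein.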
# [6] = Primary qHTS for Vero E6 cytotoxicity: counterscreen for inhibitors of SARS-S pseudo-typed particle cell entry (AID 1479150)
# [7] = Confirmatory qHTS for VERO E6 Cytotoxicity Assay: Counterscreen for SARS-CoV-2 CPE Assay (AID 1508605); note: nearly all actives have a fitted effect of over 60% in size; note: potency is the fitted concentration of half-maximal effect
# [8] = Primary qHTS for inhibitors of La Crosse Virus (LACV) - induced cell death in SH-SY5Y cells (AID 1508616; active = well fitted curve in the direction sought with a large enough effect; an effect the other way counts as inactive or inconclusive;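 note: top concentration of the series differs between compounds; higher means more rescue of cells from virus-induced death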)
# Summary of the method: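 Screening measures cell viability in LACV-infected SH-SY5Y cultures. Compound was added before virus (0.01 MOI), and ATP was detected by luminescence 6 days later.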
# [9] = target: Calcium and integrin-binding protein 1 (Homo sapiens) (UniProt Q99828); assay: Validation qHTS for Identification of Calcium Integrin Binding protein 1 (CIB1) Competitor (AID 1508618; active = well fitted curve in the direction sought with a large enough effect; an effect the other way counts as inactive or inconclusive)
# Summary of the method: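 Displacement of FITC-alphaIIb peptide (100 nM) from CIB1-GST (1 uM) is monitored by polarization in quantitative HTS format; buffer carries 5 mM CaCl2 and 125 mM NaCl at pH 7.4, incubations are at room temperature.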
# [10] = Primary qHTS for small molecule stabilizers of the endoplasmic reticulum resident proteome: Secreted ER Calcium Modulated Protein (SERCaMP) assay (AID 1508630; active = well fitted curve in the direction sought with a large enough effect; an effect the other way counts as inactive or inconclusive)
# Summary of the method: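 The SH-SY5Y reporter protocol was run at 3 concentrations up to 38.3 uM (primary) or 11 concentrations (follow-up): 16 h compound, 100 nM thapsigargin for 4 h, then extracellular luciferase luminescence.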
# [11] = Confirmatory qHTS for activators (rescue) of SARS-CoV-2 Cytopathic Effect (CPE) (AID 1508606); note: nearly all actives have a fitted effect of over 70% in size; note: potency is the fitted concentration of half-maximal effect
# [12] = target: Calcium and integrin-binding protein 1 (Homo sapiens) (UniProt Q99828); assay: Primary qHTS for Identification of Calcium Integrin Binding Protein 1 (CIB1) Competitor (AID 1508620; active = well fitted curve in the direction sought with a large enough effect; an effect the other way counts as inactive or inconclusive;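 note: GST tagged CIB1 binding a fluorescein labelled alphaIIb integrin peptide tracer; top concentration of the series differs between compounds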)
# Summary of the method: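 CIB1-GST (1 uM final) and compound incubated 15 min at room temperature before adding FITC-alphaIIb peptide tracer (100 nM final). Competition for binding read by fluorescence polarization (ex 480, em 540) after another 15 min at room temperature.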
# [13] = A High-Content qHTS Against Drug Library for the Identification of Small Molecules that Inhibit DYT1 Early Onset Primary Dystonia-Associated Cell Pathology (AID 1645839)
# Summary of the method: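 High-content imaging quantified EGFP-TorsinA mislocalization in HEK293-derived cells inducibly expressing DYT1 mutant torsinA, after 48 h exposure to compound given together with tetracycline induction. Cell count served as a toxicity channel alongside %pathology.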
# [14] = target: Cytochrome P450 2D6 (Homo sapiens) (UniProt P10635); assay: Cytochrome P450 family 2 subfamily D member 6 (CYP2D6) small molecule antagonists: luciferase biochemical (cell-free) qHTS assay (AID 1645840; active = well fitted curve in the direction sought with a large enough effect in the repeat runs; an effect the other way counts as inactive or inconclusive; note: potency is the fitted concentration of half-maximal effect; nearly all actives have a fitted effect of over 55% in size)
# Summary of the method: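 P450-Glo CYP2D6 system: proluciferin substrate converted by enzyme to luciferin, read by luminescence proportional to activity. Enzyme-substrate mix with compound 10 min at room temperature, then NADPH regeneration 1 h before detection reagent.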
# [15] = target: Cytochrome P450 2C9 (Homo sapiens) (UniProt P11712); assay: Cytochrome P450 family 2 subfamily C member 9 (CYP2C9) small molecule antagonists: luciferase biochemical (cell-free) qHTS assay (AID 1645842; active = well fitted curve in the direction sought with a large enough effect in the repeat runs; an effect the other way counts as inactive or inconclusive; note: potency is the fitted concentration of half-maximal effect; nearly all actives have a fitted effect of over 55% in size)
# Summary of the method: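 P450-Glo CYP2C9 system: proluciferin substrate with enzyme in mix containing 0.4% BSA, 10 min at room temperature, then NADPH regeneration solution added and incubated 1 h at 37C. Detection reagent stopped reaction; luminescence read after 20 min as RLU.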
# Sequence of Calcium and integrin-binding protein 1 (Homo sapiens) (Q99828 whole entry, looked up): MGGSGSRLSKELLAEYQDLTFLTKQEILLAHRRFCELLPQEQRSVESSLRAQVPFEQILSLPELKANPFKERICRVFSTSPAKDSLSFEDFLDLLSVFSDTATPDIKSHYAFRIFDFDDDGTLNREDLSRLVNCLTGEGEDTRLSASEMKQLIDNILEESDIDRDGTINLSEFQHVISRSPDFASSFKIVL
# Sequence of Cytochrome P450 2C9 (Homo sapiens) (P11712 whole entry, looked up): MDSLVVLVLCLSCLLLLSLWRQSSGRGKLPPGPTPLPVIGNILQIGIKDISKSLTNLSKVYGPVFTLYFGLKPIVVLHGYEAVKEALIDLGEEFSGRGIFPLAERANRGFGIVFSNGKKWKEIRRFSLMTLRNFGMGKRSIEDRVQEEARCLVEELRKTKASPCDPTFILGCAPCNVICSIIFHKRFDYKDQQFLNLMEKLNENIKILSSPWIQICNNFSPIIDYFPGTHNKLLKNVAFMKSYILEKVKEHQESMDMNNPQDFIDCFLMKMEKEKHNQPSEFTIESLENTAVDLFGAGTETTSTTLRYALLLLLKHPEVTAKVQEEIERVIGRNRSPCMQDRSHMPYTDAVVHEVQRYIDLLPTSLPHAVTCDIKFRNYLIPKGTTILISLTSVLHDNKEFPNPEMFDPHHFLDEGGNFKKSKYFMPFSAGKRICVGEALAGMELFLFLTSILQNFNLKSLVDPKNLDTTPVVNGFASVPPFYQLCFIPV
# Sequence of Cytochrome P450 2D6 (Homo sapiens) (P10635 whole entry, looked up): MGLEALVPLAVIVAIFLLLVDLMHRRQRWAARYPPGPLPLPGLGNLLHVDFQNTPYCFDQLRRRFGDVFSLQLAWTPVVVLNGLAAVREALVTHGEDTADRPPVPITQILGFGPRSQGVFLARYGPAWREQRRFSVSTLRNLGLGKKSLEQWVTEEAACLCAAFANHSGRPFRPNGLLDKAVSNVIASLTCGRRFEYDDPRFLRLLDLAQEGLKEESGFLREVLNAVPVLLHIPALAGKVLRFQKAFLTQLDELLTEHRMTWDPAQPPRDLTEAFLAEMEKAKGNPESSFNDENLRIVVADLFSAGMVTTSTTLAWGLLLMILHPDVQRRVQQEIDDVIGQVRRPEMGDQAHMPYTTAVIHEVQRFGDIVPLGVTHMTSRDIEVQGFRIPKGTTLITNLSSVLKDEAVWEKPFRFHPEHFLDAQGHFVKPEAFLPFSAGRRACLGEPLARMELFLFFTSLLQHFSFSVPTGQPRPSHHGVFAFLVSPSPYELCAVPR
smiles,measurement,setting,value
O=C1C(=O)c2ccccc2C(O)=C1C1CCC(c2ccc(Cl)cc2)CC1 (stereo not given),Potency,[1],22.4 µM (active)
same,Potency,[2],12.1 µM (active)
same,Potency,[3],9.61 µM (active)
Cc1nc(-c2ccc(OCC(C)C)c(C#N)c2)sc1C(=O)O,Potency,[1],inactive
same,Potency,[4],inactive
same,Potency,[5],inactive
COc1cc2nc(N(C)CCCNC(=O)C3CCCO3)nc(N)c2cc1OC (stereo not given),Potency,[6],inactive
COc1ccc(-c2cc(=S)ss2)cc1,Potency,[1],inactive
same,Potency,[4],inactive
CCCCc1oc2ccc(NS(C)(=O)=O)cc2c1C(=O)c1ccc(OCCCN(CCCC)CCCC)cc1,Potency,[1],17.8 µM (active)
same,Potency,[5],11.2 µM (active)
NNc1nncc2ccccc12,Potency,[1],inactive
same,Potency,[4],inactive
same,Potency,[5],inactive
same,"activity change, negative = inhibition",[5],83.2% [at 27.1 µM]
Cc1oncc1C(=O)Nc1ccc(C(F)(F)F)cc1,Potency,[1],inactive
same,Potency,[4],8.91 µM (active)
same,Potency,[5],inactive
same,"activity change, negative = inhibition",[5],-15.8%
CCOC(=O)Nc1ccc2c(c1)N(C(=O)CCN1CCOCC1)c1ccccc1S2,Potency,[1],inactive
same,Potency,[6],inactive
same,"activity change, negative = inhibition",[5],-15.7%
CC(C)C[C@H](NC(=O)[C@H](CCc1ccccc1)NC(=O)CN1CCOCC1)C(=O)N[C@@H](Cc1ccccc1)C(=O)N[C@@H](CC(C)C)C(=O)[C@@]1(C)CO1,Potency,[1],inactive
same,"activity change, negative = inhibition",[5],-96% and -97.8%
CCC(C)(C)C(=O)O[C@H]1C[C@@H](C)C=C2C=C[C@H](C)[C@H](CC[C@@H]3C[C@@H](O)CC(=O)O3)[C@H]21,Potency,[1],inactive
same,Potency,[4],inactive
same,Potency,[5],inactive
CN(C)CCC=C1c2ccccc2CCc2ccccc21,Potency,[6],inactive
same,Potency,[7],inactive
same,Potency,[4],inactive
same,Potency,[5],20 µM (active)
CN(C)C(=O)C(CCN1CCC(O)(c2ccc(Cl)cc2)CC1)(c1ccccc1)c1ccccc1,Potency,[6],inactive
same,Potency,[7],inactive
same,Potency,[2],21.5 µM (active)
same,Potency,[4],inactive
same,Potency,[3],24.1 µM (active)
Nc1ccn([C@@H]2O[C@H](CO)[C@@H](O)C2(F)F)c(=O)n1,Potency,[6],inactive
same,Potency,[2],0.341 µM (active)
same,Potency,[4],inactive
same,Potency,[5],3.16 µM (active)
same,"activity change, negative = inhibition",[5],-96.3%
same,Potency,[3],0.304 µM (active)
O=c1[nH]c2ccccc2n1CCCN1CCC(n2c(=O)[nH]c3cc(Cl)ccc32)CC1,Potency,[6],inactive
same,Potency,[8],inactive
same,Potency,[9],inactive
same,outcome,[10],inactive
same,Potency,[4],inactive
same,"activity change, negative = inhibition",[5],-22.6%
CNCCCC1c2ccccc2C=Cc2ccccc21,Potency,[6],inactive
same,Potency,[7],inactive
same,Potency,[4],inactive
OCCN(CCO)c1nc(N2CCCCC2)c2nc(N(CCO)CCO)nc(N3CCCCC3)c2n1,Potency,[6],inactive
same,Potency,[4],inactive
CC(CN(C)C)CN1c2ccccc2CCc2ccccc21 (stereo not given),Potency,[6],inactive
same,Potency,[7],inactive
same,Potency,[2],7.64 µM (active)
same,Potency,[4],inactive
same,Potency,[3],1.92 µM (active)
OC(CCN1CCCC1)(c1ccccc1)C1CCCCC1 (stereo not given),Potency,[6],inactive
same,Potency,[4],inactive
COc1c(C)c2c(c(O)c1C/C=C(\C)CCC(=O)O)C(=O)OC2,Potency,[6],inactive
same,Potency,[2],0.607 µM (active)
same,Potency,[4],inactive
same,Potency,[3],0.482 µM (active)
C[C@H]1c2cccc(O)c2C(O)=C2C(=O)[C@]3(O)C(O)=C(C(N)=O)C(=O)[C@@H](N(C)C)[C@@H]3[C@@H](O)[C@@H]21,Potency,[6],inactive
same,Potency,[4],inactive
CN(C)CCCN1c2ccccc2Sc2ccc(Cl)cc21,Potency,[6],inactive
same,Potency,[11],11.2 µM (active)
same,Potency,[2],12.1 µM (active)
same,Potency,[4],inactive
same,Potency,[3],17.1 µM (active)
COc1cc2nc(N3CCN(C(=O)C4COc5ccccc5O4)CC3)nc(N)c2cc1OC (stereo not given),Potency,[6],inactive
same,Potency,[7],inactive
same,Potency,[4],inactive
CCCNCC(O)COc1ccccc1C(=O)CCc1ccccc1 (stereo not given),Potency,[6],inactive
same,Potency,[7],inactive
same,Potency,[4],inactive
same,Potency,[5],20 µM (active) and 35.5 µM (active)
COC(=O)C1=C(C)NC(C)=C(C(=O)OCCN(C)Cc2ccccc2)C1c1cccc([N+](=O)[O-])c1 (stereo not given),Potency,[6],inactive
same,Potency,[4],inactive
O=C(O)c1ccc(-n2nc(-c3ccccc3O)nc2-c2ccccc2O)cc1,Potency,[6],inactive
same,Potency,[2],30.4 µM (active)
same,Potency,[3],24.1 µM (active)
CN(C)CCC=C1c2ccccc2C=Cc2ccccc21,Potency,[6],inactive
same,Potency,[7],inactive
same,Potency,[4],inactive
same,Potency,[5],14.1 µM (active)
CNCCC(Oc1ccc(C(F)(F)F)cc1)c1ccccc1 (stereo not given),Potency,[6],inactive
same,Potency,[7],inactive
same,Potency,[2],6.81 µM (active)
same,Potency,[4],inactive
same,Potency,[3],0.121 µM (active)
"Cc1c2oc3c(C)ccc(C(=O)N[C@@H]4C(=O)N[C@H](C(C)C)C(=O)N5CCC[C@H]5C(=O)N(C)CC(=O)N(C)[C@@H](C(C)C)C(=O)O[C@@H]4C)c3nc-2c(C(=O)N[C@@H]2C(=O)N[C@H](C(C)C)C(=O)N3CCC[C@H]3C(=O)N(C)CC(=O)N(C)[C@@H](C(C)C)C(=O)O[C@@H]2C)c(N)c1=O (I: T[dV]P[Sar][NMeV] / II: T[dV]P[Sar][NMeV]; ester I:1-I:C, II:1-II:C; linker I:N-II:N via Actinocin(9to1))",Potency,[6],inactive
same,Potency,[2],0.0764 µM (active)
same,Potency,[4],inactive
same,"activity change, negative = inhibition",[5],-94.7%
same,Potency,[3],0.0429 µM (active)
CN1CCN(CCCN2c3ccccc3Sc3ccc(Cl)cc32)CC1,Potency,[6],inactive
same,Potency,[7],20 µM (active)
same,Potency,[4],inactive
Cc1ccc(O)c([C@H](CCN(C(C)C)C(C)C)c2ccccc2)c1,Potency,[6],inactive
same,Potency,[4],inactive
OCCN1CCN(CCCN2c3ccccc3Sc3ccc(Cl)cc32)CC1,Potency,[6],inactive
same,Potency,[11],inactive
same,Potency,[4],28.2 µM (active)
CCC(COC(=O)c1cc(OC)c(OC)c(OC)c1)(c1ccccc1)N(C)C (stereo not given),Potency,[6],inactive
same,Potency,[8],inactive
same,Potency,[12],inactive
same,outcome,[10],inactive
same,Potency,[13],inactive
same,Potency,[14],0.389 µM (active)
same,Potency,[15],13.8 µM (active)
CNCCCN1c2ccccc2CCc2ccccc21,Potency,[6],inactive
same,Potency,[7],inactive
same,Potency,[4],inactive
